Sampled rows, rich in hits. Any-hit rate of the full collection: about 9%.
12-LOX inh = Primary qHTS assay for inhibitors of human arachidonate 12S-lipoxygenase (ALOX12): Round 2; 580,000 tested, 1.1% active; purified 12hLO, xylenol orange hydroperoxide absorbance; Polyunsaturated fatty acid lipoxygenase ALOX12 (Homo sapiens), P18054; Potency, µM (series often up to 108 µM), for the others: at the highest dose activity change, negative = inhibition, usual class: inhibitors; AID 1671190, 2021; note: % is set by controls: 0 for no effect and ±100 for the full control effect
Target sequence (P18054 whole entry, looked up): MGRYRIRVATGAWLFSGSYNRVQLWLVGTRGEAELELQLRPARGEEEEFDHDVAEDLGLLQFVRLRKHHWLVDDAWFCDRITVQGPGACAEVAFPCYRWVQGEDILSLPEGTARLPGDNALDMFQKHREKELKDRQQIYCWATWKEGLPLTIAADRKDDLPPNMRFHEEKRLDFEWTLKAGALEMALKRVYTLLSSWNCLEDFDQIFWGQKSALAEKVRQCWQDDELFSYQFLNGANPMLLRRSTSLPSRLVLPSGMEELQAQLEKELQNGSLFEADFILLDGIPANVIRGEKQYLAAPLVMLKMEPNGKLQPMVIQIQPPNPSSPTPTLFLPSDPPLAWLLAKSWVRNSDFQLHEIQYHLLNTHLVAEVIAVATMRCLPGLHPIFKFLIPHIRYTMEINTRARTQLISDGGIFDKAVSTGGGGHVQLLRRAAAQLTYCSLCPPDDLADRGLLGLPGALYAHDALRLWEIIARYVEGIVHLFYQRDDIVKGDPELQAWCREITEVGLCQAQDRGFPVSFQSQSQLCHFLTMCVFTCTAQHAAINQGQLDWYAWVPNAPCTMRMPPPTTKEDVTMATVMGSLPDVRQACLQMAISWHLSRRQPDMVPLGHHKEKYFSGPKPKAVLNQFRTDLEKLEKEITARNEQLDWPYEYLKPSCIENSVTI
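Purified human 12hLO (150 nM final) in 25 mM Hepes, 0.01% Triton X-100, pH 7.0 was preincubated 15 min at room temperature with compound. Then 40 uM arachidonic acid was added, 30 min. Hydroperoxide was read by Fe-XO absorbance ratio 573/405 nm.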
JMJD2A Tudor inh = qHTS Assay for Inhibitors of JMJD2A-Tudor Domain. Potency, µM (highest dose often 114 µM), without a hit: at the top dose activity change, negative = inhibition, actives largely listed as inhibitors. 390,000 tested, 4.4% active. Lysine-specific demethylase 4A (Homo sapiens), O75164. AlphaScreen JMJD2A-Tudor / H3K4me3 peptide binding; note: % is set by controls: 0 for no effect and ±100 for the full control effect; nearly all actives have a fitted effect of over 50% in size
PLK1 PBD inh = qHTS for Inhibitors of PLK1-PDB (polo-like kinase 1 - polo-box domain): Primary Screen | Plk1 PBD binding of FITC phosphopeptide, fluorescence polarization | 360,000 tested, 2.8% active | Potency, µM, inactives show max response, negative = inhibition, hits mostly inhibitors | Serine/threonine-protein kinase PLK1 (Homo sapiens), P53350; note: series mostly up to about 57 µM; % is set by controls: 0 for no effect and ±100 for the full control effect; nearly all actives have a fitted effect of over 65% in size
BAZ2B inh = qHTS Assay for Inhibitors of BAZ2B; Bromodomain adjacent to zinc finger domain protein 2B (Homo sapiens), Q9UIF8; AlphaScreen BAZ2B-H3K14Ac peptide displacement; AID 504333, 2011; 360,000 tested, 4.4% active; Potency, µM (highest dose often 114 µM), inactives show at the top dose activity change, negative = inhibition, most hits filed as inhibitors; note: % is set by controls: 0 for no effect and ±100 for the full control effect; nearly all actives have a fitted effect of over 60% in size
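BAZ2B 50 nM plus b-H3(5-23)K14Ac 50 nM, PBS pH 7.4/0.01% Tween-20, 30 min RT; compound added (max 110 uM), 30 min RT; streptavidin donor/Ni-chelate acceptor beads 10 ug/mL final, 20 min dark; AlphaScreen read.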
HP1b chromo inh = HTS for Inhibitors of HP1-beta Chromodomain Interactions with Methylated Histone Tails. Chromobox protein homolog 1 (Homo sapiens), P83916. AlphaScreen HP1-beta / biotin-H3K9me3 peptide binding. Potency, µM (titrated, usually from 114 µM), for the others: top-dose activity change, negative = inhibition, most hits filed as inhibitors. 390,000 tested, 0.56% active; note: nearly all actives have a fitted effect of over 70% in size
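AlphaScreen: HP1-beta (50 nM) preformed 30 min with biotin-H3(1-18)K9me3 peptide (50 nM) in PBS pH 7.4, 0.01% Tween-20. Compound added for 30 min at RT, then streptavidin donor/nickel chelate acceptor beads (10 ug/mL) for 30 min.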
G9a block = qHTS Assay for Inhibitors of Histone Lysine Methyltransferase G9a; G9a H3K9 monomethylation, AlphaScreen, 2 h; Histone-lysine N-methyltransferase EHMT2 (Homo sapiens), Q96KQ7; 350,000 tested, 8.8% active; Potency, µM (top dose mostly 102 µM), inactives show at the top dose activity, negative = inhibition, actives largely listed as inhibitors; note: % is set by controls: 0 for no effect and ±100 for the full control effect; nearly all actives have a fitted effect of over 75% in size
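Using a bead-based AlphaScreen, monomethylated H3K9 product from 2 h room-temperature reactions (G9a 20 nM, peptide 500 nM, SAM 20 uM) was detected with 0.5 ug/mL rabbit anti-H3K9me1 antibody.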
* marks the source's active call; other numbers are inactive results; ! = a repeat was not active; [ ] = remark or other dose. Calls come from the whole dose curve; as a rule, active = well fitted curve in the direction sought with a large enough effect; inconclusive = small, poorly fitted or top-dose-only effect, or another doubt; inactive = no such curve, though single readings can be large; an effect the other way counts as inactive or inconclusive. Potency is the fitted concentration of half-maximal effect.

`O=S(=O)(c1ccc2nc(Nc3ccccc3)ccc2c1)N1CCCCC1` gave 12-LOX inh inconclusive, JMJD2A Tudor inh 28µM*, PLK1 PBD inh -21%, BAZ2B inh 40µM* and HP1b chromo inh 24%.
Screening Nc1cc(N)cc(-c2nc3ccccc3o2)c1 returned 12-LOX inh 21%, JMJD2A Tudor inh inconclusive, PLK1 PBD inh -4% and HP1b chromo inh -2%.
For Brc1cccc(/C=N/Nc2nn[nH]n2)c1 the results were 12-LOX inh -7%, JMJD2A Tudor inh -6%, PLK1 PBD inh 4%, BAZ2B inh inconclusive, HP1b chromo inh 40% and G9a block 50µM*.
For Cc1c(C)c2cccnc2c2ncccc12 the results were JMJD2A Tudor inh 10µM*, PLK1 PBD inh -8%, BAZ2B inh 5.6µM* and HP1b chromo inh 33%.
`COc1ccccc1OCc1ccc(C(=O)N2CCN(C(=O)c3ccco3)CC2)cc1` gave 12-LOX inh -2%, JMJD2A Tudor inh -26%, PLK1 PBD inh -11%, BAZ2B inh 3%, HP1b chromo inh 1% and G9a block 45µM*.
`O=C(/C=C/c1ccco1)NC1CCCC1` gave 12-LOX inh -8%, JMJD2A Tudor inh -4%, PLK1 PBD inh -8%, BAZ2B inh inconclusive, HP1b chromo inh 10% and G9a block inconclusive.
`Oc1ccccc1/C=N/Nc1ccccc1` gave 12-LOX inh 32µM*, JMJD2A Tudor inh -32%, PLK1 PBD inh -5%, BAZ2B inh -36%, HP1b chromo inh 22% and G9a block 8.9µM*.
Screening Cc1ccc(NC(=S)NNC(=O)c2ccc(N3CCOCC3)c([N+](=O)[O-])c2)cc1Cl returned 12-LOX inh inconclusive, JMJD2A Tudor inh 25µM*, PLK1 PBD inh -26%, BAZ2B inh inconclusive, HP1b chromo inh inconclusive and G9a block 22µM*.
Cc1ccc(C)c(C(=O)N2CCc3[nH]nc(C(=O)NCCCc4ccccc4)c3C2)c1 was read as 12-LOX inh 31%.
Screening O=C(CCC[C@@H]1[C@H]2CCCN3CCC[C@@H](CN1C(=O)NC1CCCCC1)[C@@H]23)NCC1CC1 returned 12-LOX inh 51%.
For COc1cc(-c2noc(-c3ccccc3C(=O)NCc3ccco3)n2)cc(OC)c1OC the results were 12-LOX inh 10%, JMJD2A Tudor inh -16%, PLK1 PBD inh -9%, BAZ2B inh -24%, HP1b chromo inh -4% and G9a block 40µM*.
For O=C(O)c1cc(Cl)c(Cl)cc1C(=O)N(Cc1ccccc1)Cc1ccccc1 the results were 12-LOX inh 0%, JMJD2A Tudor inh -3%, PLK1 PBD inh -21%, BAZ2B inh 3%, HP1b chromo inh 33% and G9a block -5%[0.501 µM].
For CC(C)c1ccc(NC2CCCN(C(=O)c3ccccc3-c3ncc[nH]3)C2)cc1 (configuration not stated) the results were 12-LOX inh 0%, JMJD2A Tudor inh inconclusive, PLK1 PBD inh 0%, BAZ2B inh 56µM*, HP1b chromo inh 0% and G9a block 45µM*.
For C/C(CC(=O)Nc1ccc(N(C)C)cc1)=N\NC(=O)c1ccccn1 the results were 12-LOX inh 10%, JMJD2A Tudor inh inconclusive, PLK1 PBD inh -30%, BAZ2B inh 56µM*, HP1b chromo inh inconclusive and G9a block 50µM*.
`CN(Cc1nccn1C)C(=O)CC1C(=O)NCCN1Cc1cccc(Oc2ccccc2)c1` (configuration not stated) gave 12-LOX inh 13%, JMJD2A Tudor inh -33%, PLK1 PBD inh -6%, BAZ2B inh inconclusive, HP1b chromo inh 5% and G9a block inconclusive.
CSc1nsc(/C=C/Nc2ccc(O)cc2C)c1C#N was read as 12-LOX inh 35µM*, JMJD2A Tudor inh 50µM*, PLK1 PBD inh 13%, BAZ2B inh 40µM*, HP1b chromo inh -34% and G9a block 7.9µM*.
`CCN1CCC[C@H]1CNC(=O)c1c(O)c(Cl)cc(Cl)c1OC` gave 12-LOX inh inconclusive, JMJD2A Tudor inh inconclusive, PLK1 PBD inh -3%, BAZ2B inh -24%, HP1b chromo inh 37% and G9a block 8.9µM*!.
For C[C@@H]1CCCCO[C@@H](CN(C)Cc2ccccc2)[C@@H](C)CN([C@H](C)CO)C(=O)c2cc(N(C)C)ccc2O1 the results were 12-LOX inh -13% and PLK1 PBD inh 29%.
CCOn1c(=O)c(-c2cccc(Br)c2)[n+]([O-])c2ccccc21 was read as 12-LOX inh 202%, JMJD2A Tudor inh -28%, PLK1 PBD inh -11%, BAZ2B inh 1%, HP1b chromo inh 63% and G9a block 11%[59 µM].
`Cc1ccc(CN2CC(N3CCN(CC4CC4)CC3)CS2(=O)=O)cc1` (configuration not stated) gave 12-LOX inh -11% and PLK1 PBD inh -7%.
For Oc1c(C=C2N=c3ccccc3=N2)sc(=S)n1-c1ccc(F)cc1 the results were 12-LOX inh -20%, JMJD2A Tudor inh -26%, PLK1 PBD inh inconclusive, BAZ2B inh -6%, HP1b chromo inh 9% and G9a block inconclusive.
Screening CC(=O)N(CCC(Cc1ccccc1)c1ccco1)Cc1ccco1 (configuration not stated) returned 12-LOX inh inconclusive, JMJD2A Tudor inh -35%, PLK1 PBD inh -12%, BAZ2B inh inconclusive, HP1b chromo inh 1% and G9a block inconclusive.
Screening C[C@@]12C=Cc3occc3[C@H]1CC[C@]13CC(=O)[C@@H](CC[C@H]12)C3 returned JMJD2A Tudor inh -19% and HP1b chromo inh 1%.
`COc1ccccc1N1CCN(C(=O)CCc2conc2-c2cccc(F)c2)CC1` gave 12-LOX inh -1%.
For CCOC(=O)c1ccc(NC(=O)C2(c3ccccc3)CCCC2)cc1 the results were 12-LOX inh 0%, JMJD2A Tudor inh 12%, PLK1 PBD inh 1%, BAZ2B inh 8%, HP1b chromo inh 54% and G9a block 54%.
Screening C=C(C)C1CC=C(C)C(=NNC(=O)c2ccncc2)C1 (configuration not stated) returned 12-LOX inh 8%, JMJD2A Tudor inh -14%, PLK1 PBD inh 0% and HP1b chromo inh 15%[57 µM].
`CCN(CC)CCOc1cccc(C(C)C)c1` gave 12-LOX inh inconclusive, JMJD2A Tudor inh 6.3µM*, PLK1 PBD inh -4%, BAZ2B inh inconclusive, HP1b chromo inh inconclusive and G9a block inconclusive.
Screening Cc1cccc(OCCOCCN2CCOCC2)c1C returned 12-LOX inh 14%, JMJD2A Tudor inh -6%, PLK1 PBD inh -3%, BAZ2B inh -2%, HP1b chromo inh 8% and G9a block 7%[12.7 µM].

Screens (PubChem)
